Most compounds without a hit are left out; they make up all but 2.8% or so of the library.
MsrA inhibitor = bovine MsrA enzyme inhibitors, primary screen, biochemical, absorbance, HTS. Methionine sulfoxide reductase A (Bos taurus). actives 0.75% (n = 360,000). purified bovine MsrA, absorbance read-out. inhibition, % at 15.5 µM; in the data active = inhibition above about 4.5%
SMARCA2 activ = SMARCA2 (BRM) function activators, primary screen, cell-based, luminescence, high throughput; AID 652017, 2013; actives 1% (n = 370,000); activation, % at 9.1 µM; MG213 cells, MMTV-luciferase reporter, dexamethasone, overnight; in the data active = activation above about 7.8%
KLK7 zymogen act = proKLK7 zymogen activators, primary screen, biochemical, fluorescence intensity | Kallikrein-7 (Homo sapiens), P49862 | purified proKLK7, EDANS-DABCYL substrate fluorescence; 100% is mature enzyme control, 0% vehicle | activation, % at 7 µM | actives 0.9% (n = 370,000) | AID 652039, 2013;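 active = activation above the mean of all tested compounds plus 3 SD, computed per campaign excluding outliers beyond control limits, cut at about 13% in these data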
Target sequence (P49862 whole entry, looked up): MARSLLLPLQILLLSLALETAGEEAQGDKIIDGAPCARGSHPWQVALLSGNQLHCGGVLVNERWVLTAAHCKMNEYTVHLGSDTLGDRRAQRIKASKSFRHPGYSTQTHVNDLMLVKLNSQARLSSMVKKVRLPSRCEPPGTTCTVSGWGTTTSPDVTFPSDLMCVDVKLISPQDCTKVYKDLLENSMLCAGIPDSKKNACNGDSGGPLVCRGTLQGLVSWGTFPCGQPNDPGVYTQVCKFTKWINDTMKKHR
MsrA act = bovine MsrA enzyme activators, primary screen, biochemical, absorbance, HTS; activation, % at 10.6 µM; purified bovine MsrA, absorbance read-out; actives 0.3% (n = 360,000); in the data active = activation above about 7.5%
KLK7 act conf = proKLK7 zymogen activators, confirmation, biochemical, fluorescence intensity, triplicate; AID 686949, 2013; activation, % at 7 µM; purified proKLK7, EDANS-DABCYL substrate fluorescence; scaled: vehicle 0, mature enzyme 100; actives 68% (n = 3,200); shares compounds with KLK7 zymogen act;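 active = activation, as change over the incubation, above the mean of all tested compounds plus 3 SD, cut at about 13% in these data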
EDANS interfere = EDANS-DABCYL substrate optical interference, artefact control for kallikrein-7 zymogen activator project, biochemical, fluorescence intensity, high throughput | activation, % at 7 µM | AID 686952, 2013 | no enzyme, 4 h; solvent 0%, active enzyme control 100% | shares compounds with KLK7 zymogen act | actives 80% (n = 3,200);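 active = activation above the all-compound mean plus 3 SD, ignoring values outside control-based bounds, cut at about 4.8% in these data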;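 also: value is the 4 h activation minus the activation read at time zero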
EDANS interf = counter-screen for kallikrein-7 activators: EDANS-DABCYL interference, dose response. actives 20% (n = 250). EDANS-DABCYL peptide fluorescence interference, no enzyme. EC50, µM. shares compounds with KLK7 zymogen act;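 active = compounds that raise the fluorescence signal in this interference counterscreen, with EC50 at or below 10 µM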;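 also: intact quenched peptide substrate alone read at 355 nm excitation and 520 nm emission; signal is fluorescence gain from T0 to T4 after four hours at room temperature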
Hits are given with their value.

Results for COc1cc2ccc(=O)oc2c(O[C@@H]2O[C@H](CO)[C@@H](O)[C@H](O)[C@H]2O)c1O ?
MsrA inhibitor: inactive; SMARCA2 activ: inactive; KLK7 zymogen act: 68; MsrA act: inactive; KLK7 act conf: 69; EDANS interfere: 67

How did CCOC(=O)C1=C(C)NC2=C(C(=O)CCC2)C1c1cccs1 (stereo not given) do in these assays?
MsrA inhibitor: inactive; SMARCA2 activ: inactive; KLK7 zymogen act: inactive; MsrA act: inactive

How did O=C(NCCN1CCOCC1)c1ccc2c(c1)N(Cc1ccccc1)CCS2 do in these assays?
MsrA inhibitor: inactive; SMARCA2 activ: inactive; KLK7 zymogen act: 21; MsrA act: inactive; KLK7 act conf: inactive; EDANS interfere: inactive

How did CCN(CC)CCNc1cc(C)c(C#N)c2nc3ccccc3n12 do in these assays?
MsrA inhibitor: inactive; SMARCA2 activ: inactive; KLK7 zymogen act: 132; MsrA act: inactive; KLK7 act conf: inactive; EDANS interfere: 5.4

How did COC(=O)C1=CNC=C(C(=O)OC)C1c1ccc(Cl)cc1 do in these assays?
MsrA inhibitor: inactive; SMARCA2 activ: inactive; KLK7 zymogen act: 14; MsrA act: inactive; KLK7 act conf: 81; EDANS interfere: 80

What do the screens show for `CC(=O)c1sc(NC(=O)c2ccco2)nc1-c1ccccc1`?
MsrA act: inactive

Results for Cc1cc(C)c(S(=O)(=O)c2cccc(Cl)c2)c(Cl)n1 ?
MsrA inhibitor: inactive; SMARCA2 activ: inactive; KLK7 zymogen act: inactive; MsrA act: inactive

How did COc1ccc(C2C3=C(CCCC3=O)Nc3nc(C(F)(F)F)nn32)cc1OC (stereo not given) do in these assays?
MsrA inhibitor: inactive; SMARCA2 activ: inactive; KLK7 zymogen act: 15; MsrA act: inactive; KLK7 act conf: 43; EDANS interfere: 58

Results for CCOC(=O)c1cnn(-c2ccccc2)c1N ?
MsrA inhibitor: inactive; SMARCA2 activ: inactive; KLK7 zymogen act: inactive; MsrA act: inactive

How did CS(=O)(=O)c1ccc(C(=O)OCC(=O)Nc2cccnc2Cl)cc1[N+](=O)[O-] do in these assays?
MsrA act: inactive

Results for CCOC(=O)CNc1c(-c2ccc(F)cc2)nc2cnccn12 ?
MsrA inhibitor: inactive; SMARCA2 activ: inactive; KLK7 zymogen act: 65; MsrA act: inactive; KLK7 act conf: 63; EDANS interfere: 65

Results for Nc1cccc2c1C(=O)N(C(=O)/C=C/c1cccc(Br)c1)C2=O ?
MsrA inhibitor: inactive; SMARCA2 activ: inactive; KLK7 zymogen act: inactive; MsrA act: inactive

Results for NC(=O)N/N=C/C=C/c1ccccc1 ?
MsrA inhibitor: inactive; SMARCA2 activ: inactive; KLK7 zymogen act: inactive; MsrA act: inactive

How did Cc1cc(=O)[nH]c(SCn2nnc3ccccc3c2=O)n1 do in these assays?
MsrA inhibitor: inactive; SMARCA2 activ: inactive; KLK7 zymogen act: inactive; MsrA act: inactive

What do the screens show for `COCOCCn1cc(CN2CCS(=O)(=O)N(Cc3ccc(-c4ccc(OC)nc4)cc3)C(C(C)C)C2=O)nn1` (stereo not given)?
MsrA inhibitor: inactive; SMARCA2 activ: inactive; KLK7 zymogen act: inactive; MsrA act: inactive

Results for Cc1cc(=O)oc2c3c(cc(OCC(=O)NCc4ccncc4)c12)OC(C)(C)CC3 ?
MsrA inhibitor: inactive; SMARCA2 activ: inactive; KLK7 zymogen act: 23; MsrA act: inactive; KLK7 act conf: 37; EDANS interfere: inactive; EDANS interf: inactive

Results for COc1ccc(OC)c(/C=N/NC(=O)CN2CCSCC2)c1 ?
MsrA inhibitor: inactive; SMARCA2 activ: inactive; KLK7 zymogen act: 24; MsrA act: inactive; KLK7 act conf: 56; EDANS interfere: 47; EDANS interf: inactive

What do the screens show for `CC1(C)C2CCC1(C)C(OC(=O)C[n+]1ccccc1N)C2` (stereo not given)?
MsrA inhibitor: inactive; SMARCA2 activ: inactive; KLK7 zymogen act: 52; MsrA act: inactive; KLK7 act conf: 99; EDANS interfere: 100

Results for Cc1cc2c(nc1C)CCCN2Cc1ccccn1 ?
MsrA inhibitor: inactive; SMARCA2 activ: inactive; KLK7 zymogen act: 15; KLK7 act conf: inactive; EDANS interfere: inactive

Results for CCN(CC)CCCNc1oc(-c2cccc(Cl)c2)nc1C#N ?
MsrA inhibitor: inactive; SMARCA2 activ: inactive; KLK7 zymogen act: 41.4; MsrA act: inactive; KLK7 act conf: inactive; EDANS interfere: 18.1

Results for Cc1cccc(C2Nc3ccccc3C(=O)N2c2ccccc2)n1 (stereo not given) ?
MsrA inhibitor: inactive; SMARCA2 activ: inactive; KLK7 zymogen act: 19.2; MsrA act: inactive; KLK7 act conf: 40.5; EDANS interfere: 43.4

What do the screens show for `CNC[C@@H]1OCc2ccccc2-c2c(n(C)c3ccccc23)C(=O)N([C@H](C)CO)C[C@@H]1C`?
MsrA inhibitor: inactive; SMARCA2 activ: inactive; KLK7 zymogen act: inactive; MsrA act: inactive

What do the screens show for `CCCc1cc(=O)oc2cc(C)cc(OCC(=O)O)c12`?
MsrA inhibitor: inactive; SMARCA2 activ: inactive; KLK7 zymogen act: 19; MsrA act: inactive; KLK7 act conf: 36; EDANS interfere: 34

Results for COc1ccc(CNC(=O)C[C@H]2C[C@H](C(=O)N3CCCCC3)[C@@]3(CCc4ccccc4)c4[nH]c5cc(-c6ccco6)ccc5c4CCN3C2=O)cc1OC ?
MsrA act: inactive

Results for O=C1NC(c2ccc(Br)cc2)Nc2ccccc21 (stereo not given) ?
MsrA inhibitor: inactive; SMARCA2 activ: inactive; KLK7 zymogen act: 13.6; MsrA act: inactive; KLK7 act conf: 20.6; EDANS interfere: 15.1; EDANS interf: inactive

Results for CCOC(=O)CC1(Cc2ccccc2)Oc2ccccc2O1 ?
MsrA inhibitor: inactive; SMARCA2 activ: inactive; KLK7 zymogen act: inactive

What do the screens show for `O=C(Nc1nc(-c2ccc3c(c2)OCCO3)cs1)c1ccco1`?
MsrA inhibitor: inactive; SMARCA2 activ: inactive; KLK7 zymogen act: inactive; MsrA act: inactive

What do the screens show for `O=C(c1ccc(F)c(F)c1)N1CCC(Oc2cccnc2)CC1`?
SMARCA2 activ: inactive; KLK7 zymogen act: inactive

Results for CC1(C(=O)NCc2ccccc2)CSCC(=O)N1Cc1ccco1 (stereo not given) ?
MsrA inhibitor: inactive; SMARCA2 activ: inactive; KLK7 zymogen act: inactive

Compound activity (PubChem BioAssay)
